Test results from PubChem BioAssay (NCI).
Compounds without any hit were thinned out: in the full panel of roughly 83,000, 20% have a hit.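 Results are percent growth after 48 hours of single-concentration exposure. 100 means growth as in untreated cells, lower positive values show inhibition; negative values down to -100 show cell death.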 Values without a mark were called inactive. Activity calls are given as the source filed them. How the source made its calls: active means growth percent below 10; inactive means the rest.

Columns and labels:
Assay in all cases: NCI-60 one-dose screen, 48 h (100 = growth as untreated, 0 = no growth, -100 = all killed)
HCT-15 colon = settings: 10 µM unless noted
HT29 colon = settings: 10 µM unless noted
SNB-75 CNS = settings: 10 µM unless noted
SNB-19 CNS = settings: 10 µM unless noted
U251 CNS = settings: 10 µM unless noted
PC-3 prostate = settings: 10 µM unless noted
LOX IMVI melanoma = settings: 10 µM unless noted
SK-MEL-2 melanoma = settings: 10 µM unless noted
EKVX NSCLC = settings: 10 µM unless noted
UO-31 renal = settings: 10 µM unless noted
TK-10 renal = settings: 10 µM unless noted
ACHN renal = settings: 10 µM unless noted
CAKI-1 renal = settings: 10 µM
A498 renal = settings: 10 µM unless noted
CCRF-CEM leukemia = settings: 10 µM unless noted
MOLT-4 leukemia = settings: 10 µM unless noted
SK-MEL-5 melanoma = settings: 10 µM unless noted
UACC-62 melanoma = settings: 10 µM unless noted
SK-MEL-28 melanoma = settings: 10 µM unless noted
SN12C renal = settings: 10 µM unless noted

| SMILES | growth (HCT-15 colon) | growth (HT29 colon) | growth (SNB-75 CNS) | growth (SNB-19 CNS) | growth (U251 CNS) | growth (PC-3 prostate) | growth (LOX IMVI melanoma) | growth (SK-MEL-2 melanoma) | growth (EKVX NSCLC) | growth (UO-31 renal) | growth (TK-10 renal) | growth (ACHN renal) | growth (CAKI-1 renal) | growth (A498 renal) | growth (CCRF-CEM leukemia) | growth (MOLT-4 leukemia) | growth (SK-MEL-5 melanoma) | growth (UACC-62 melanoma) | growth (SK-MEL-28 melanoma) | growth (SN12C renal) |
| --- | --- | --- | --- | --- | --- | --- | --- | --- | --- | --- | --- | --- | --- | --- | --- | --- | --- | --- | --- | --- |
| C=C(C)C(=O)O[C@H]1C[C@@]2(C)OC(=CC2=O)/C(CO)=C\[C@H]2OC(=O)C(=C)[C@H]12 | -19.5% (active) | -12.2% (active) | -0.788% (active) | 42.2% | -17.7% (active) | -3.05% (active) | -94.1% (active) | -23.7% (active) | -5.67% (active) | -90.1% (active) | -88.1% (active) | -42.1% (active) | -75.1% (active) | -3.55% (active) | -44% (active) | -28% (active) |  |  |  |  |
| CN(c1ccc(Cl)cc1)S(=O)(=O)c1ccc(-c2cnc(C3CC3)o2)cc1 | 15.6% | 15% | 43% | 44.4% | 32.3% |  | 12.9% | 63.7% | 47% | 47.3% | 75.8% | 33.6% | 5.6% (active) |  | 17.1% | 16.8% | 10.2% | 37.3% | 65.2% | 29.8% |
| COc1cc2c3c(n(CCCN4CCCCC4)c(=O)c2cc1OC)-c1cc2c(cc1C3=O)OCO2 | -84.2% (active) | -96.9% (active) | -85.3% (active) | -72.3% (active) | -92.5% (active) |  | -74% (active) |  | -56.2% (active) | -89.3% (active) | -87.2% (active) | -96.7% (active) | -82.9% (active) | 70.9% | -11.6% (active) |  | 60.8% | 59.2% | -79.4% (active) | -72.1% (active) |
| CC(C)C[C@H]1C(=O)O[C@H](C(C)C)C(=O)N(C)[C@@H](C(C)C)C(=O)O[C@H](C(C)C)C(=O)N(C)[C@@H](C(C)C)C(=O)O[C@H](C(C)C)C(=O)N1C | 16.6% | 8.39% (active) | 7.5% (active) | 22.4% | 14.1% |  | 9.57% (active) | -17.8% (active) | 22.6% | -9.26% (active) | 11.9% | 10% |  | -6.04% (active) | 11.3% | 0.456% (active) | -32% (active) | 9.49% (active) | 38.2% | 8.19% (active) |
| CC1OC(O[C@@H]2[C@H](O)C(CO)OC(O[C@H]3COC(O[C@H]4CC[C@]5(C)[C@H]6CC[C@]78OC[C@@]9(CCC(C)(C)C[C@H]97)[C@H](O)C[C@@]8(C)[C@]6(C)CC[C@H]5C4(C)C)[C@@H](OC4OC(CO)[C@@H](O)[C@@H](O)[C@@H]4O)[C@@H]3O)[C@H]2OC2OC[C@@H](O)[C@@H](O)[C@@H]2O)[C@@H](O)[C@@H](O)[C@H]1O (stereo partly drawn) | -52.8% (active) | -79% (active) | -87.1% (active) | -69.2% (active) | -86.8% (active) | -85.4% (active) | -82.7% (active) | -81.4% (active) | -64% (active) | -90.8% (active) | -93.8% (active) | -92.5% (active) | -95.9% (active) | -86.5% (active) | -60% (active) | -61.1% (active) |  |  |  |  |
| CN1CCN(c2ccc(C(=O)/C=C/c3ccc(Cl)c(C(F)(F)F)c3)cc2)CC1 | 17% | 11.6% | 65.3% | 73.7% | 38.4% | 43.4% | 12.8% |  | 70.2% | 50.5% | 102% | 65.7% | 64.1% | 81.6% | 11% | 41.6% |  | 75.4% | 87.2% | 49.1% |
| CCOP(=O)(OCC)OC[C@]12CCC(C)(C)C[C@H]1C1=CC[C@@H]3[C@@]4(C)C/C(=C\c5cccnc5)[C@H](OP(=O)(OCC)OCC)C(C)(C)[C@@H]4CC[C@@]3(C)[C@]1(C)CC2 | 14.4% | 12% | 80.2% | 40% | 14.7% |  | 22% | 45.1% | 29.9% | 29.9% | 37.3% | 27.8% | 31% |  | 25.3% | 9.52% (active) | -61.3% (active) | 25.5% | 34.5% | 29.3% |
| C#CCOc1ccc(C(Nc2cc(Cl)ccc2Cl)c2nnnn2C2CCCCC2)cc1 (stereo not drawn) | 86.4% | 92.7% | 95.1% | 86% | 82.7% |  | 97.7% | 95% | -8.05% (active) | 62.5% | 90.8% | 92% | 44.4% |  | 85.8% | 68.1% | 95.4% | 66.7% | 107% | 91.4% |
| C=C(C)[C@@H]1CC[C@]2(COS(C)(=O)=O)CC[C@]3(C)[C@H](CC[C@@H]4[C@@]5(C)CCCNC(C)(C)[C@@H]5CC[C@]43C)[C@@H]12 | 3.99% (active) | 19.7% | 112% | 81.5% | 13.6% |  | -79% (active) | 94.7% | 89.2% | 81.5% | 107% | 99.2% | 86.8% |  | 71.4% | 29.5% | 97.4% | 74.8% | 103% | 76% |
| CC(=O)c1ccc(NC(=O)COc2ccc(C3SCC(=O)N3c3ccc(Br)cc3)cc2)cc1 (stereo not drawn) | 98.4% | 107% | 100% |  | 100% | 91.6% | 92.1% | 96.2% | 94.4% | 84.2% | 103% | 97.6% | 89.2% |  | 89.9% | 96.8% | 96.4% | 79.5% | 104% | 95.1% |
| Cc1occc1-c1nc2s/c(=C\c3cn(-c4ccccc4)nc3-c3ccccc3)c(=O)n2n1 | 99.2% | 101% | 84% |  | 97.1% | 90.6% | 103% | 99.9% | 99.4% | 90.5% | 106% | 108% | 89.2% | 92.9% | 90.9% | 107% | 92.4% | 92.1% | 101% | 89.3% |
| CNC(=O)c1cc(N2CCc3cc(NC(=O)Nc4ccc(Cl)c(Cl)c4)ccc32)ccn1 | 63% | 82.1% | 87.9% |  | 70% | 65.2% | 86.9% | 84.3% | 85.3% | 89.1% | 99.3% | 80.1% | 82.2% | 89.1% | 86.5% | 67.7% | 74.5% | 78.9% | 86.5% | 86.1% |
| CS(=O)(=O)c1ccc2c(c1)c1c(n2S(=O)(=O)c2ccc(Cl)cc2)CCCC1 | 24% | 5.37% (active) | -1.4% (active) |  | 25.6% | 30.7% | 36.5% |  | 48% | 37.8% | 65.7% | 46.9% | 29.3% |  | 27.3% | 24.4% | 26.7% | 15.5% | 64.2% | 33.1% |
| NC(=O)c1c(NC(=O)c2cccc(OC(F)(F)F)c2)sc2c1CCC(=O)C2 | 19.2% | 40.3% | 43.6% |  | 28.7% | 21.3% | 28.5% |  | 68.7% | 30.1% | 73.3% | 20.2% | 45.7% | 88.3% | 8.53% (active) | 44.4% | 95.4% | 60.7% | 82.6% | 59.5% |
| CC1CCc2c(sc3nc(SCC(=O)N/N=C/c4cccc(O)c4O)n(-c4ccccc4)c(=O)c23)C1 (stereo not drawn) | 85.6% | 105% | 99.2% |  | 90.9% | 76.8% | 60.4% |  | 85.6% | 73.2% | 116% | 71.9% | 76.3% |  | 91.9% | 85% | 94.1% | 84% | 78.4% | 84% |
| Cc1ccc(NC(=O)c2cc(/C=C/C(=O)NO)cc(C(F)(F)F)c2)cc1Nc1nccc(-c2cccnc2)n1 | 55.2% | 7.3% (active) | -5.81% (active) |  | -65.1% (active) | 18.9% | -68.2% (active) |  | 28% | 18.8% | 15.2% | 18.5% | 6.2% (active) | -46.9% (active) | 5.21% (active) | 5.15% (active) | -88% (active) | -41.3% (active) | -7.78% (active) | 2.25% (active) |
